# Data as given in PubChem BioAssay (NCI).
# Compounds without any hit were thinned out: in the full panel of roughly 83,000, 20% have a hit.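 Activity criterion: percent growth below 10, measured after cells in 96-well plates were exposed to a single compound concentration for 48 hours.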 A number with no mark means an inactive call. Active and inactive are the calls of the source.
# Tested on: K-562 leukemia
# Experiment: NCI-60 one-dose screen, 48 h (100 = growth as untreated, 0 = no growth, -100 = all killed)
# Conditions: 10 µM unless noted
row,Compound,growth
1,N#Cc1c(N)[nH]c(S)c1C#N,100%
2,NC(=Nc1ccccc1)SCCCCSC(N)=Nc1ccccc1,44.5%
3,CN(C)c1cccc2c(S(=O)(=O)N[C@H]3CC[C@H]4[C@@H]5CCc6cc(O)ccc6[C@H]5CC[C@]34C)cccc12,2.22% (active)
4,CCCCCCCCCCCCCCCCCc1nccn1CCO,3.81% (active)
5,COC(=O)CCC1=C(C)/C(=C/c2[nH]c(-c3ccc[nH]3)cc2OC)N=C1C,-16.4% (active)
6,NC(=O)N/N=C/c1ccc(Br)o1,104%
7,COc1ccc(OC)c2c1[nH]c(=O)c1c3ccccc3cn21,11.2%
8,O=C1C(=O)c2ccc(Br)cc2-c2cc(Br)ccc21,4.69% (active)
9,O=c1c(O)cccn1CCCNCCCN(CCCn1cccc(O)c1=O)CCCn1cccc(O)c1=O,117%
10,CN(CCOc1ccc(CC2SC(=O)NC2=O)cc1)c1ccccn1 (centres undefined),118%
11,COc1cccc2c1C(=O)c1c(O)c3c(c(O)c1C2=O)C[C@@](O)(/C(C)=N/NC(=O)c1cccc([N+](=O)[O-])c1)C[C@@H]3OC1CC(N)C(O)C(C)O1 (some centres undefined),-75.7% (active)
12,Cc1nnc(Nc2ccc(NC(=O)Nc3ccc(Cl)cc3)cc2)c2ccccc12,-16.7% (active)
13,O=C(Nc1ccc(Cl)cc1)Nc1ccc(Nc2nncc3ccccc23)cc1,9.49% (active)
14,OCc1nnn(-c2ccccc2)c1CO,132%
15,COc1ccc2c(c1)C(=O)c1c-2c(=O)n(CCCCCCC(=O)NO)c2ccccc12,8.79% (active)
16,O=[N+]([O-])c1ccc(N/N=C\c2ccccc2[N+](=O)[O-])nc1,94.6%
17,CN1COc2ccc3ccccc3c2C1,99.7%
18,O=C(Nc1cccc2ccccc12)c1cc2c(cc1Br)OCO2,97.8%
19,Cc1cc(NC(=O)Nc2cc(Cl)ccc2C)no1,80.8%

row,Compound,growth
1,O=C1C[C@@H]2/C(=C(O)\C=C\c3ccccc3)C(=O)C=C[C@@H]2O1,14.3%
2,O=C1/C(=C/c2ccc([N+](=O)[O-])o2)Oc2ccc(Cl)cc21,-30.1% (active)
3,c1ccc(N2CCN(c3nncc4ccccc34)CC2)nc1,106%
4,O=C(Nc1ccc(Oc2ccc(NC(=O)Nc3ccc([N+](=O)[O-])cc3)cc2)cc1)Nc1ccc([N+](=O)[O-])cc1,-4.47% (active)
5,Cc1cc(C)n(C(=O)c2nn(-c3ccc(Cl)cc3)cc2O)n1,6.26% (active)
6,NC(=O)c1ncn([C@@H]2O[C@H](CO)[C@@H](O)[C@H]2O)n1,88.3%
7,CCCCN(CCCC)CCCOC(=O)c1ccc(N)cc1,96.5%
8,COc1ccc2c(c1)C(=O)/C(=C/c1ccc([N+](=O)[O-])s1)O2,3.01% (active)
9,CCCCCCCCCCCCCCCCCC1=NC(C)(C)CN1CCO,-49.5% (active)
10,COc1cc([C@@H]2c3cc4c(cc3C(O[C@@H]3O[C@@H]5CO[C@@H](c6cccs6)OC5[C@H](O)[C@H]3O)C3COC(=O)[C@@H]32)OCO4)cc(OC)c1O (some centres undefined),4.5% (active)
11,CC12CCC3C(CCC4CC(=O)/C(=C\O)CC43C)C1CCC(=O)O2 (centres undefined),104%
12,O=C(Nc1ccc(Cl)cc1Cl)Nc1ccc(-c2cccnc2)cc1N1CCC(CO)CC1,17.7%
13,CCN(CC)CCCCNc1c2ccccc2[n+](C)c2c1[nH]c1ccccc12,-20.8% (active)
14,Cc1ccc(NC(=O)Nc2ccc(-c3cccnc3)cc2N2CCC(CO)CC2)cc1,9.37% (active)
15,COc1cc(C2CC(c3ccc(C)cc3)=NN2C(C)=O)ccc1Oc1ccnc2cc(Cl)ccc12 (centres undefined),93.3%
16,C[n+]1c2ccccc2c(NC2CCNCC2)c2[nH]c3ccccc3c21,12.7%
17,Clc1ccc([C@@H]2C[C@@H]3Cc4cc(Br)c5ccccc5c4N2O3)c(Cl)c1,23.8%
18,C=C(C)[C@@H]1C[C@H](O)Cc2cc(Cl)cc(Cl)c2N1,103%

# Tested on: MALME-3M melanoma
# Experiment: as above
# Conditions: 10 µM unless noted
row,Compound,growth
1,N#Cc1c(N)[nH]c(S)c1C#N,107%
2,NC(=Nc1ccccc1)SCCCCSC(N)=Nc1ccccc1,102%
3,CN(C)c1cccc2c(S(=O)(=O)N[C@H]3CC[C@H]4[C@@H]5CCc6cc(O)ccc6[C@H]5CC[C@]34C)cccc12,29.6%
4,CCCCCCCCCCCCCCCCCc1nccn1CCO,89.7%
5,COC(=O)CCC1=C(C)/C(=C/c2[nH]c(-c3ccc[nH]3)cc2OC)N=C1C,-38.1% (active)
6,NC(=O)N/N=C/c1ccc(Br)o1,106%
7,COc1ccc(OC)c2c1[nH]c(=O)c1c3ccccc3cn21,-89.4% (active)
8,O=C1C(=O)c2ccc(Br)cc2-c2cc(Br)ccc21,70.4%
9,O=c1c(O)cccn1CCCNCCCN(CCCn1cccc(O)c1=O)CCCn1cccc(O)c1=O,108%
10,CN(CCOc1ccc(CC2SC(=O)NC2=O)cc1)c1ccccn1 (centres undefined),88.3%
11,COc1cccc2c1C(=O)c1c(O)c3c(c(O)c1C2=O)C[C@@](O)(/C(C)=N/NC(=O)c1cccc([N+](=O)[O-])c1)C[C@@H]3OC1CC(N)C(O)C(C)O1 (some centres undefined),-93.6% (active)
12,Cc1nnc(Nc2ccc(NC(=O)Nc3ccc(Cl)cc3)cc2)c2ccccc12,-9.9% (active)
13,O=C(Nc1ccc(Cl)cc1)Nc1ccc(Nc2nncc3ccccc23)cc1,38.5%
14,OCc1nnn(-c2ccccc2)c1CO,122%
15,COc1ccc2c(c1)C(=O)c1c-2c(=O)n(CCCCCCC(=O)NO)c2ccccc12,-23.1% (active)
16,O=[N+]([O-])c1ccc(N/N=C\c2ccccc2[N+](=O)[O-])nc1,117%
17,CN1COc2ccc3ccccc3c2C1,111%
18,O=C(Nc1cccc2ccccc12)c1cc2c(cc1Br)OCO2,89.4%
19,Cc1cc(NC(=O)Nc2cc(Cl)ccc2C)no1,191%

row,Compound,growth
1,O=C1C[C@@H]2/C(=C(O)\C=C\c3ccccc3)C(=O)C=C[C@@H]2O1,-35.1% (active)
2,O=C1/C(=C/c2ccc([N+](=O)[O-])o2)Oc2ccc(Cl)cc21,-45.6% (active)
3,c1ccc(N2CCN(c3nncc4ccccc34)CC2)nc1,109%
4,O=C(Nc1ccc(Oc2ccc(NC(=O)Nc3ccc([N+](=O)[O-])cc3)cc2)cc1)Nc1ccc([N+](=O)[O-])cc1,-3.45% (active)
5,Cc1cc(C)n(C(=O)c2nn(-c3ccc(Cl)cc3)cc2O)n1,117%
6,NC(=O)c1ncn([C@@H]2O[C@H](CO)[C@@H](O)[C@H]2O)n1,92.7%
7,CCCCN(CCCC)CCCOC(=O)c1ccc(N)cc1,93%
8,COc1ccc2c(c1)C(=O)/C(=C/c1ccc([N+](=O)[O-])s1)O2,-46.3% (active)
9,CCCCCCCCCCCCCCCCCC1=NC(C)(C)CN1CCO,11.8%
10,COc1cc([C@@H]2c3cc4c(cc3C(O[C@@H]3O[C@@H]5CO[C@@H](c6cccs6)OC5[C@H](O)[C@H]3O)C3COC(=O)[C@@H]32)OCO4)cc(OC)c1O (some centres undefined),-28.7% (active)
11,CC12CCC3C(CCC4CC(=O)/C(=C\O)CC43C)C1CCC(=O)O2 (centres undefined),124%
12,O=C(Nc1ccc(Cl)cc1Cl)Nc1ccc(-c2cccnc2)cc1N1CCC(CO)CC1,41.3%
13,CCN(CC)CCCCNc1c2ccccc2[n+](C)c2c1[nH]c1ccccc12,-63.9% (active)
14,Cc1ccc(NC(=O)Nc2ccc(-c3cccnc3)cc2N2CCC(CO)CC2)cc1,25.5%
15,COc1cc(C2CC(c3ccc(C)cc3)=NN2C(C)=O)ccc1Oc1ccnc2cc(Cl)ccc12 (centres undefined),94.7%
16,C[n+]1c2ccccc2c(NC2CCNCC2)c2[nH]c3ccccc3c21,-15.7% (active)
17,Clc1ccc([C@@H]2C[C@@H]3Cc4cc(Br)c5ccccc5c4N2O3)c(Cl)c1,61.7%
18,C=C(C)[C@@H]1C[C@H](O)Cc2cc(Cl)cc(Cl)c2N1,108%
